# Data taken from PubChem BioAssay (NCI).
# Compounds without any hit were thinned out: in the full panel of roughly 83,000, 20% have a hit.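 Treatment: one concentration, 48 hours, 96-well format. Scoring: percent growth, with anything below 10 considered active.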 A number with no mark means an inactive call. Calls of active or inactive are those of the source.
# What was measured:
# Test in all cases: NCI-60 one-dose screen, 48 h (100 = growth as untreated, 0 = no growth, -100 = all killed)
# Settings in all cases: 10 µM unless noted
# [1] = tested on: DU-145 prostate
# [2] = tested on: K-562 leukemia
# [3] = tested on: MALME-3M melanoma
# [4] = tested on: MDA-MB-231 breast
# [5] = tested on: RXF 393 renal
# [6] = tested on: SF-268 CNS
# [7] = tested on: SF-295 CNS
# [8] = tested on: SF-539 CNS
# [9] = tested on: UACC-257 melanoma
# [10] = tested on: M14 melanoma
# [11] = tested on: HCT-15 colon
# [12] = tested on: HT29 colon
# [13] = tested on: SNB-75 CNS
# [14] = tested on: SNB-19 CNS
# [15] = tested on: U251 CNS
# [16] = tested on: PC-3 prostate
# [17] = tested on: SK-MEL-5 melanoma
# [18] = tested on: UACC-62 melanoma
# [19] = tested on: LOX IMVI melanoma
# [20] = tested on: SK-MEL-28 melanoma
Compound,growth [1],growth [2],growth [3],growth [4],growth [5],growth [6],growth [7],growth [8],growth [9],growth [10],growth [11],growth [12],growth [13],growth [14],growth [15],growth [16],growth [17],growth [18],growth [19],growth [20]
C=C(C)[C@@H]1CC[C@]2(C(=O)NCCCCCN(CCC#N)CCC#N)CC[C@]3(C)[C@H](CC[C@@H]4[C@@]5(C)CCC(=O)C(C)(C)[C@@H]5CC[C@]43C)[C@@H]12,96.2%,96.9%,119%,107%,58.2%,81.5%,99.6%,101%,103%,97.6%,105%,108%,62.1%,107%,115%,92.3%,99.5%,84%,87.8%,108%
c1n[nH]cc1-c1nc2ccc3[nH]ncc3c2c2c1CCCC2,20.4%,33.9%,11.5%,49.1%,-51.4% (active),27%,29.5%,11%,37.1%,7.13% (active),12.7%,24%,7.62% (active),23.1%,30.1%,23.1%,16.1%,-0.281% (active),18.8%,18.3%
CN1CCN(Cc2ccc(NC(=O)c3cncc(C#Cc4cnn5cccnc45)c3)cc2C(F)(F)F)CC1,6.94% (active),-11.5% (active),-16.7% (active),5.29% (active),-76.5% (active),-5.38% (active),56.7%,14.8%,44.5%,-43.9% (active),4.11% (active),17.5%,62.4%,29%,36.2%,30.8%,17.7%,23.8%,-33.3% (active),12.1%
CC1(C)[C@@H](O)CC[C@]2(C)[C@H]3CC[C@@H]4[C@H]5[C@H](C(=O)/C=C\c6ccc([N+](=O)[O-])cc6)CC[C@]5(O)CC[C@@]4(C)[C@]3(C)CC[C@@H]12,58%,27.3%,66.6%,46.2%,-7.82% (active),63.9%,79.5%,51.8%,70.3%,42.6%,27.5%,46.1%,42.1%,62.2%,69.9%,47.9%,75.8%,48.9%,-7.58% (active),46%
c1cc(-c2nc3ccc4[nH]ncc4c3c3c2CCCC3)[nH]n1,63%,64%,87.7%,89.2%,38%,71.4%,67.5%,54.1%,91.1%,39.7%,34.8%,63.7%,60.3%,64.6%,65.7%,57.1%,76.9%,50.7%,58.4%,94.1%
N/C(=N\C(N)=N\c1nc2ccccc2s1)c1ccc2ccccc2c1,69%,69.3%,91.3%,67.9%,91.8%,78.9%,74.6%,102%,109%,97.5%,69%,104%,48.5%,94.7%,47.9%,50.6%,97.4%,93.4%,-45.7% (active),95.5%
COC(=O)c1ccc(NC2=C/C(=N/S(=O)(=O)c3ccc(C(=O)O)cc3)c3ccccc3C2=O)cc1,7.85% (active),0.527% (active),-89.3% (active),-21.6% (active),-14.6% (active),37.7%,91.5%,-83.1% (active),-6.94% (active),67.4%,61.7%,112%,172%,88.6%,2.7% (active),16.6%,-35.6% (active),-24.1% (active),-65% (active),-32.6% (active)
Cn1cc(-c2nc(N)nnc2-c2c[nH]c3ccccc23)c2cc(Br)ccc21,18.6%,11.6%,40.8%,34.2%,7.61% (active),39.6%,-7.74% (active),6.14% (active),72.1%,6.36% (active),24.5%,5.93% (active),7.38% (active),27%,23.1%,6.53% (active),22.7%,21%,24%,55.2%
CC[C@H](CO)Nc1ccc2ncc(C#Cc3cncc(C(=O)Nc4ccc(CN5CCN(C)CC5)c(C(F)(F)F)c4)c3)n2n1,-94.3% (active),0.0289% (active),-81.5% (active),-60.6% (active),-95.7% (active),-60.5% (active),-82.1% (active),-91.5% (active),-85.9% (active),-95.5% (active),-38.1% (active),-35.6% (active),-91.3% (active),-22.4% (active),-85.3% (active),-31.7% (active),-95.4% (active),-57.7% (active),-98.8% (active),-79.9% (active)
c1cn2c(ccc3nc(-c4cn[nH]c4)c4c(c32)CCCC4)n1,52%,85.6%,29%,77.1%,43.6%,77.5%,42.6%,63.9%,63.5%,32.1%,35.1%,62.4%,40.5%,75.5%,56.1%,48.3%,87.6%,33.5%,79%,66%
CC[C@@H](CO)Nc1ccc2ncc(C#Cc3cncc(C(=O)Nc4ccc(CN5CCN(C)CC5)c(C(F)(F)F)c4)c3)n2n1,-82.4% (active),0.898% (active),-82.2% (active),-58.3% (active),-96.2% (active),-60.4% (active),-84.7% (active),-82.1% (active),-84.8% (active),-92% (active),-33.4% (active),-51% (active),-83.5% (active),-20% (active),-87.8% (active),-21.1% (active),-96.4% (active),-34.5% (active),-95.3% (active),-43.4% (active)
Cn1cc(-c2cc(N)n3nc(-c4cn(C)c5ccccc45)cc3n2)c2ccccc21,88.1%,7.81% (active),84%,76.4%,95.6%,100%,95.9%,84.1%,107%,32.1%,32%,50.6%,112%,112%,72.4%,88.8%,92.7%,92.9%,65.1%,95.1%
Cc1cc2ncc(-c3cc4ccccc4c(N4CCN(C)CC4)n3)nc2cc1C,33.6%,-50.7% (active),-69.1% (active),18.6%,-71.8% (active),62.7%,10.2%,-2.53% (active),99.1%,-85.7% (active),-69.7% (active),-60.4% (active),56.1%,73%,-30.9% (active),57.5%,16.2%,-46.6% (active),-83.8% (active),-69.9% (active)
CC1(C)[C@@H](O)CC[C@]2(C)[C@H]3CC[C@@H]4[C@H]5[C@H](C(=O)/C=C\c6ccccn6)CC[C@]5(O)CC[C@@]4(C)[C@]3(C)CC[C@@H]12,33.4%,7.45% (active),56.4%,33.5%,-16.2% (active),56.5%,73.6%,25.7%,61.9%,52.9%,15%,28%,26.2%,48.3%,37.7%,39.9%,54.1%,41.7%,-21.8% (active),51.4%
CCc1cccc(NC(=O)CNc2cc(S(=O)(=O)N(C)C)cc(C)c2C)c1,80.3%,85%,106%,78%,37.7%,75%,91.6%,90.7%,101%,100%,106%,104%,47%,97.3%,104%,81.6%,82.8%,72.5%,89.9%,99.5%
